Hits are enriched below; roughly 3.2% of the tested compounds scored in any of these assays.
bovine MsrA act – activators of bovine methionine sulfoxide reductase A. purified bovine MsrA, absorbance read-out. activation, % at 10.6 µM. 0.3% of 360,000 active; in the data active = activation above about 7.5%;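 also: 0% = vehicle and 100% = reference activator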
rCAG binder – binds r(CAG) RNA repeats | r(CAG) RNA repeat, TO-PRO-1 dye displacement fluorescence | inhibition, % at 3 µM | 1.3% of 370,000 active | AID 651821;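 active = inhibition above the plate cutoff, the mean of all test compounds on that plate plus 3 SD, cut at about 35% in these data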;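 also: 0% = DMSO alone and 100% = 100 µM mitoxantrone as full dye displacement; higher means more dye released from RNA so lower well fluorescence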
PG9 binder – small molecules binding HIV-1 gp120 antibody PG9; TR-FRET gp120-PG9 antibody binding; inhibition, % at 6.7 µM; 0.43% of 360,000 active; AID 624416; in the data active = inhibition above about 8.5%
MsrA inhibitor – bovine MsrA inhibition | purified bovine MsrA, absorbance read-out | inhibition, % at 15.5 µM | 0.75% of 360,000 active | AID 651718; in the data active = inhibition above about 4.5%;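 also: 0% = vehicle wells with enzyme and 100% = reference inhibitor wells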
HGIII-sPLA2 inh – Blocks human group III sPLA2 activity | Q9NZ20 | QFRET BODIPY PC-A2 liposome hydrolysis, fluorescence | inhibition, % at 12.2 µM | 0.56% of 370,000 active;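 active = inhibition above mean plus 3 SD of compounds lying within the high and low control bounds, cut at about 19% in these data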;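 also: 0% = median of test compound wells and 100% = no enzyme DMSO wells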
Target sequence (Q9NZ20 whole entry, looked up): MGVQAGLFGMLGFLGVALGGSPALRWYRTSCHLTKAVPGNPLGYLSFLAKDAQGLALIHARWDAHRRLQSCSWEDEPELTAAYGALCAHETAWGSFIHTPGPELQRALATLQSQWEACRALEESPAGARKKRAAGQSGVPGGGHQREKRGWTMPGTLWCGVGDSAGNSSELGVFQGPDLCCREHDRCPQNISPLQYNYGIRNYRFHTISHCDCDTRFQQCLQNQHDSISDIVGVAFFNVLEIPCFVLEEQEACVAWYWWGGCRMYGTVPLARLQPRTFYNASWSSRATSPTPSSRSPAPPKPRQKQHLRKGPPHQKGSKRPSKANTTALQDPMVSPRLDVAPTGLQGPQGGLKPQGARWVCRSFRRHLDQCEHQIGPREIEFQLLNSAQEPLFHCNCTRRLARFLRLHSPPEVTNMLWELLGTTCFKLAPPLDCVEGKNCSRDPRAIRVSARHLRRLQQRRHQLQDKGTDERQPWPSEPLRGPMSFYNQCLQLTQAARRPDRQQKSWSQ
rCAG binder conf – r(CAG) RNA repeat binding, confirmation; shares compounds with rCAG binder; TO-PRO-1 dye displacement fluorescence; inhibition, % at 3 µM; 70% of 4,300 active;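 active = inhibition above a per-plate cutoff, the mean inhibition of sample wells plus 3 SD, cut at about 35% in these data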;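 also: loss of TO-PRO-1 fluorescence as compound displaces dye from 1x1 AA loop RNA; 0% = DMSO only wells and 100% = 100 µM mitoxantrone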
dCAG dye counter – DNA CAG dye complex inhibition counter-screen | shares compounds with rCAG binder | d(CAG) DNA oligo TO-PRO-1 dye displacement, fluorescence | inhibition, % at 3 µM | 94% of 4,300 active;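 active = inhibition above its plate's cutoff, the mean test-well inhibition plus 3 SD, cut at about 4.8% in these data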;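 also: 0% = DNA dye mix with DMSO and 100% = 100 µM mitoxantrone; hits displace the dye from DNA and so lower well fluorescence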
* hit, by the source's call; nt = no result shown.

SMILES	bovine MsrA act	rCAG binder	PG9 binder	MsrA inhibitor	HGIII-sPLA2 inh	rCAG binder conf	dCAG dye counter
CC(=O)Nc1cccc(C(=O)N/N=C/c2ccc(C)o2)c1	-7	0	-5	1	-3	nt	nt
CC(=O)Nc1cccc(-c2cc(C(C)=O)c3n(c2=O)CCC3)c1	nt	2	nt	nt	14	nt	nt
CC(=O)Nc1ccc(S(=O)(=O)CC(=O)CS(=O)(=O)c2ccc(NC(C)=O)cc2)cc1	-12	39*	0	1	-4	8	4
O=C(O)COc1ccccc1/C=N/NC(=O)c1cccc(S(=O)(=O)Nc2cccc(Cl)c2)c1	-1	48*	-2	3	-14	30	8.7*
CC(=O)Nc1ccc(NC(=O)C2CCN(c3c(Cc4ccccc4)c(C)nc4ncnn34)CC2)cc1	-6	14	0	1	5	nt	nt
CCOC(=O)CC[C@H]1CC[C@]2(CCCN(C(=O)C3CCCC3)C2)O1	nt	0	nt	nt	10	nt	nt
COc1cc2cc3c(N)c(C(=O)Nc4sc(C)c(C)c4C#N)sc3nc2cc1OC	-8	53*	-2	3	-2	61*	31*
O=S1(=O)CC(N2CCCC2)CN1 (stereo not given)	nt	2	nt	nt	5	nt	nt
Cc1cc(NS(=O)(=O)c2ccc(NC(=O)/C=C/c3ccc(Br)cc3)cc2)no1	-6	68*	-1	2	-34	62*	29*
CNc1ccc(Br)cc(C(=O)/C=C/c2cccc(OC)c2OC)c1=O	-8	35*	-5	2	-6	28	11*
CCCCOc1ccc(C(=O)NC2CCCCN(Cc3cccc(C(F)(F)F)c3)C2=O)cc1 (stereo not given)	nt	3	nt	nt	12	nt	nt
COc1cc(/C=C(\C#N)c2nc3ccccc3s2)ccc1OCC(=O)Nc1ccccc1	0	nt	nt	nt	nt	nt	nt
COc1ccc(/C=C2/SC(=S)N(NS(=O)(=O)c3ccccc3)C2=O)cc1	-1	74*	1	1	-30	66*	29*
Cc1ccc(NC(=S)NNC(=O)c2cccc([N+](=O)[O-])c2)cc1Cl	0	73*	-1	1	18	70*	24*
COc1ccc(-c2cc(-c3nnc(SCC(=O)Nc4ccccc4-c4ccccc4)n3N)[nH]n2)cc1	nt	9	nt	nt	-36	nt	nt
O=c1[nH]c2ccccc2nc1-c1c[nH]c2ccccc12	-1	43*	0	2	-20	16	14*
Clc1ccc(-c2ccc(/C=N/Nc3nncc(-c4ccccc4)n3)o2)cc1	-1	11	0	-1	-2	nt	nt
COc1ccc2nc(-c3ccco3)c(-c3ccco3)nc2c1	-3	59*	-3	2	-9	32	13*
O=C(Nc1nc2ncccn2c1-c1ccccc1)c1ccccc1	nt	0	nt	nt	6	nt	nt
COc1ccc(C(c2ccc(OC)cc2)N2CCN(C(=O)c3noc(C)c3[N+](=O)[O-])CC2)cc1	nt	nt	nt	nt	-49	nt	nt
COc1cccc(-c2nnc(Nc3nc4c(F)cccc4s3)o2)c1	-2	73*	3	3	-9	67*	23*
COC(=O)c1sc(-c2ccc(C(C)(C)C)cc2)cc1NC(=O)CSCC(=O)O	-3	62*	0	2	-17	68*	25*
COc1cc(/C=C2\SC(=S)N(CC(=O)O)C2=O)ccc1OC(=O)c1ccco1	-2	46*	0	1	-18	45*	13*
O=C(CCN1C(=O)/C(=C\C=C\c2ccccc2)SC1=S)Nc1cccc(C(=O)O)c1	-3	86*	-2	1	-25	84*	54*
Cc1ccc(S(=O)(=O)Oc2ccccc2/C=C2/SC(=O)NC2=O)cc1	-3	44*	0	2	-38	36*	7.0*
SMILES	bovine MsrA act	rCAG binder	PG9 binder	MsrA inhibitor	HGIII-sPLA2 inh	rCAG binder conf	dCAG dye counter
CCN(CC)c1ccc(/C=N/O)cc1	-5	-2	-3	4	3	nt	nt
CC(=O)Nc1cccc(/C(C)=N/Nc2ccc(S(=O)(=O)Nc3ccccc3C(=O)O)cc2[N+](=O)[O-])c1	-3	85*	-2	1	-25	94*	80*
Cc1ccc(NC2(C(N)=O)CCCC2)cc1	-3	2	0	0	7	nt	nt
Cc1ccc(S(=O)(=O)Nc2nc(C)c(C(=O)NNS(=O)(=O)c3cc(C)ccc3C)s2)cc1	-3	54*	-1	1	-20	59*	22*
COc1ccc(-c2nc3c(c(SCC(=O)Nc4cccc(O)c4)n2)Cc2c(CO)cnc(C)c2O3)cc1	-8	58*	-3	1	6	25	16*
Clc1cccc(Cl)c1/C=N/Nc1c(Cl)cncc1Cl	-13	-1	0	0	13	nt	nt
COC(=O)[C@]1(Cc2ccccc2)NC=C(C(=O)c2ccccc2)[C@@H]1c1cccs1	nt	11	-1	1	-36	nt	nt
COc1ccc([N+](=O)[O-])cc1/C=N/NC(=O)/C(=C\c1cccs1)NC(=O)c1ccccc1	-9	24	-2	3	1	nt	nt
O=C(Nc1nnc(-c2ccccc2Cl)o1)c1ccco1	-2	2	-2	1	-4	nt	nt
COc1cc(/C=N/Nc2ccccc2[N+](=O)[O-])cc(OC)c1O	-4	19	-4	0	-6	nt	nt
O=C(NC1CCN(Cc2ccccc2)CC1)c1ccccc1NS(=O)(=O)c1ccc(F)c(F)c1	1	36*	1	-1	-29	21	3
O=C(Nc1ccc(C(F)(F)F)cc1)OC1CCC12CCC(c1ccccc1)CC2 (stereo not given)	nt	2	nt	nt	8	nt	nt
O=c1c2ccccc2n(Cc2ccno2)n1[C@@H](Cc1ccccc1)Cn1cc(C2CCCC2)nn1	nt	6	nt	nt	5	nt	nt
N#Cc1c(-c2cccs2)nc(SCC(=O)c2cccs2)[nH]c1=O	-4	79*	4	4	-89	65*	29*
OC(c1ccccc1)(c1ccccc1)c1cnc2ccccn12	nt	nt	nt	nt	-2	nt	nt
O=c1cc(-c2ccccc2)oc2cc(O)c(O)c(O)c12	-5	38*	-2	1	6	34	14*
COc1ccc(-c2cc(-c3ccc(Cl)cc3)c(C#N)c(SCC(=O)O)n2)cc1	-3	80*	2	0	-18	85*	55*

Assay outcomes from PubChem BioAssay.
